Assay outcomes: PubChem, several laboratories
In the library only some 4.4% were active in any assay of this set; here they are far more common.
tim23-1 inh = growth inhibitors of tim23-1 mutant yeast, primary screen, luminescence, uHTS | S. cerevisiae tim23-1 growth, BacTiter-Glo luminescence, 24 h | inhibition, % at 20 µM | hit rate 1.3% among 330,000 | AID 463212, 2010;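 active = growth inhibition of the mutant yeast at or above 50%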;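 also: temperature-sensitive mutant grown at 25 °C; plate controls were DMSO-treated mutant yeast for no effect and medium wells lacking yeast for full effect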
TIM10 inh = growth inhibitors of isogenic TIM10 control yeast, primary screen, counter-screen for tim10-1 yeast inhibitor project, luminescence, uHTS; hit rate 1.4% among 330,000; S. cerevisiae TIM10 strain growth, BacTiter-Glo luminescence, 24 h; inhibition, % at 10 µM; AID 463195, 2010;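 active = inhibition of 40% or more at the single tested concentration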;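 also: wild-type TIM10 isogenic control strain grown at permissive 25 °C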
tim10-1 inh = growth inhibitors of tim10-1 mutant yeast, primary screen, luminescence, uHTS; hit rate 2.2% among 330,000; S. cerevisiae tim10-1 ts strain growth, BacTiter-Glo, 24 h; inhibition, % at 20 µM;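 active = inhibition of at least 40%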;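 also: mutant grown at 25 °C; 0% = DMSO wells with yeast and 100% = wells holding no yeast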
SKKanGAS inh = S. pyogenes SKKanGAS growth inhibitors in kanamycin, primary screen, streptokinase expression inhibitor project, SKKanGAS strain, BacTiter-Glo luminescence | 6 h | inhibition, % at 7.5 µM | hit rate 1.3% among 300,000 | AID 1662, 2009;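 active = mean replicate score, as percent of positive control median, at least 50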;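 also: strain carries kanamycin resistance gene driven by streptokinase promoter and grows in 40 µg/ml kanamycin; loss of luminescence reflects streptokinase promoter inhibition or plain growth inhibition; 0% = median of DMSO wells and 100% = positive control at its reference dose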
PfHsp90 yeast 2 = growth inhibition of PfHsp90-expressing yeast, primary screen, antimalarial PfHsp90 inhibitor project, S. cerevisiae, BacTiter-Glo luminescence, single point, set 2; hit rate 0.32% among 310,000; inhibition, % at 9.4 µM; BacTiter-Glo ATP, 48 h; yeast lacking PDR1 and PDR3 efflux regulators; AID 504621, 2011;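 active = every replicate shows inhibition above about 80%, whatever the replicate mean, limit read from the data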;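 also: 0% = DMSO neutral controls and 100% = 20 µM radicicol positive controls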
tim10-1 confirm = growth inhibitors of tim10-1 mutant yeast, confirmation, single concentration, luminescence, S. cerevisiae. shares compounds with tim10-1 inh. S. cerevisiae tim10-1 ts strain growth, BacTiter-Glo, 24 h. hit rate 56% among 7,400. inhibition, % at 20 µM;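 active = inhibition of yeast growth at or above a set limit in either of two repeat tests at 20 µM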;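 also: tim10-1 mutant grown at permissive 25 °C to find synthetic lethal compounds; 0% = DMSO yeast wells and 100% = medium wells without yeast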
Starred values were filed as active, the others as inactive; . = no result given.

SMILES | tim23-1 inh | TIM10 inh | tim10-1 inh | SKKanGAS inh | PfHsp90 yeast 2 | tim10-1 confirm
CCOC(=O)c1ccc(NC(=S)N2CCN(C)CC2)cc1 | 1 | -5 | -16 | 0 | -1 | .
Cn1cnc(S(=O)(=O)Nc2ccccc2C(=O)NCC2CC2)c1 | -9 | 3 | 0 | 23 | -6 | .
Cc1ccc(NC(=O)c2ccc(OC(=O)COc3ccc(Cl)cc3C)cc2)cc1 | 3 | 8 | 7 | -6 | -21 | .
O=C(OC1CCOC1=O)c1cc(S(=O)(=O)N2CCOCC2)c(Cl)cc1Cl (stereo not drawn) | -8 | -5 | -13 | . | . | .
CC(NC(=O)C12CC3CC(CC(C3)C1)C2)c1ccc2c(c1)OCCO2 (stereo not drawn) | 24 | 8 | 45* | -1 | . | 25
CN(C(=O)Cn1cccc1C1=NC(c2ccccc2)CO1)c1ccccc1 (stereo not drawn) | 30 | 21 | 42* | -2 | 0 | 18
CS(=O)(=O)N1CCc2cc(C(=O)Nc3ccc(O)cc3)ccc21 | 5 | -2 | -5 | -4 | 1 | .
S=C1NC(c2cccs2)=CC(c2ccc(Br)cc2)N1 (stereo not drawn) | 39 | 13 | 41* | 2 | 5 | 33*
CC[C@]12c3[nH]c4ccc(OC)cc4c3CCN1C(=O)C(CC(=O)NCCc1ccccn1)C[C@@H]2C(=O)N1CCN(C(=O)c2ccco2)CC1 (stereo partly drawn) | 13 | -4 | 7 | . | -14 | .
N#Cc1c(-c2ccco2)cc(C2CC2)nc1N | 25 | 19 | 20 | 1 | -33 | .
COC(=O)c1ccccc1NC(=O)CN1CCC(n2nnc3cc(C(F)(F)F)ccc32)CC1 | 1 | 21 | 16 | 12 | 3 | .
CC(C)(C)C(=O)CSc1ccc(S(=O)(=O)N2CCN(Cc3ccccc3)CC2)cn1 | 39 | 24 | 42* | . | 0 | 36*
O=Cc1ccc(OCCCOc2cccc3cccnc23)cc1 | 36 | 14 | 39 | -13 | -8 | .
CC1CN(C(=O)CCC(=O)NCc2ccccc2)c2ccccc2O1 (stereo not drawn) | 18 | 0 | 21 | 0 | -12 | .
COc1cc2c3nnc(-c4ccc(F)cc4)c-3cn(Cc3ccccc3)c2cc1OC | 1 | 3 | 6 | 7 | 13 | .
N=C(N)c1ccc(/C=C/c2ccc(C(=N)N)cc2O)cc1 | 38 | -22 | 56* | 100* | -9 | 70*
Cn1c(CC(=O)Nc2ccccc2F)nnc1SCC(=O)N1CCOCC1 | 2 | -5 | -7 | -1 | -5 | .
O=C1CC(=C2c3ccccc3-c3ccccc32)C(=O)N1CCN1CCN(c2cccc(Cl)c2)CC1 | 10 | 0 | 41* | 0 | -53 | 24
Cc1cc(C)n(CC(O)Cn2c3ccc(Br)cc3c3cc(Br)ccc32)c(=O)n1 (stereo not drawn) | 46 | 23 | 56* | 29 | -7 | 52*
O=C1CS/C(=N/N=C/c2c[nH]c3ccccc23)N1 | 8 | 9 | -11 | -1 | . | .
CC(C)(C)OC(=O)N1CCC[C@H]1C(=O)Nc1ccc(S(=O)(=O)C(F)F)cc1 | 10 | 17 | 12 | 0 | 1 | .
O=C1NC(=O)/C(=C/c2cccc3ccccc23)S1 | 41 | 12 | 47* | 25 | -35 | 35*
COc1ccc(C2NC(=S)NC(O)(C(F)(F)F)C2C(=O)c2cccs2)cc1 (stereo not drawn) | 15 | 2 | 43* | 1 | . | 16
COc1ccc(CN2C(=O)C(CC(C)C)Nc3ncnc(N4CCN(c5ccccc5)CC4)c32)cc1 (stereo not drawn) | 35 | 26 | 43* | 11 | -8 | 23
Cc1ccc(S(=O)(=O)c2cc(C)cc(S(=O)(=O)Nc3ccc(C(=O)O)cc3)c2C)cc1 | -8 | 5 | 2 | 3 | 5 | .
SMILES | tim23-1 inh | TIM10 inh | tim10-1 inh | SKKanGAS inh | PfHsp90 yeast 2 | tim10-1 confirm
O=C(NC1CCCC1)C(c1ccc(F)cc1)N(Cc1ccc(F)cc1)C(=O)CCl (stereo not drawn) | 41 | 36 | 57* | -7 | 9 | 33*
CCOC(=O)/C(C#N)=C/c1c(N2CCN(c3ccccc3)CC2)nc2ccccn2c1=O | 40 | 25 | 44* | 6 | -25 | 30
Cc1ccnc(N=O)c1 | 22 | -3 | -1 | . | -10 | .
Cc1ccc(C(C)(C)C)cc1S(=O)(=O)Nc1nc2ccccc2nc1Cl | 44 | 18 | 41* | 21 | -15 | 40*
CC1CCCC(NC(=O)COC(=O)c2ccc(Cl)nc2)C1C (stereo not drawn) | 31 | 7 | 18 | . | -12 | .
CCCCc1nnc(NC(=O)CN2C(=O)NC3(CCCCC3)C2=O)s1 | -3 | 13 | -2 | 4 | -12 | .
COc1cccc(-c2nc3ccc(O)cc3c(=O)o2)c1 | 45 | 39 | 55* | -3 | 7 | 31
Cc1cnn(-c2cc(Oc3ccccc3)ncn2)c1 | -9 | 14 | 49* | 2 | -32 | 26
CN(c1ccccc1)C1CCCCC1NS(=O)(=O)c1ccc(Cl)cc1 (stereo not drawn) | 33 | 26 | 50* | 11 | -23 | 36*
Cn1nnc(NC(=S)NC(=O)c2cccc3c(Br)cccc23)n1 | 26 | 18 | 51* | -9 | -16 | -12
COc1cccc(CN2CC(C(=O)NCCc3ccccc3C(F)(F)F)CCC2=O)c1 (stereo not drawn) | -6 | 7 | 4 | 1 | 3 | .
CCCN1CCN(C(=O)C2CCN(S(=O)(=O)c3c(C)noc3/C=C/c3ccc(C)cc3)CC2)CC1 | 30 | 12 | 54* | 28 | 14 | 28*
Cc1ccccc1CSCCNC(=O)CSCc1ccc([N+](=O)[O-])cc1 | 38 | 22 | 38 | 3 | -61 | .
Cc1ccc(C(=O)C(C)OC(=O)C2CCN(c3ccc(C(F)(F)F)cn3)CC2)cc1 (stereo not drawn) | 4 | -1 | 16 | . | . | .
CC(=O)c1ccsc1-c1c(C)cc2oc(=O)cc(-c3ccccc3)c2c1C | 33 | -5 | 9 | . | -31 | .
CCOC(=O)c1coc(C(=O)OCC)c1C(=O)OCC | . | . | . | . | 15 | .
O=C(Cn1c(=O)c2cccn2c2cccnc21)N1CCN(c2ccc(Cl)cc2)CC1 | 38 | 12 | 43* | -5 | -9 | -14
CC(C)[C@H]1COCCS(=O)(=O)N1Cc1ccccc1-c1ccc(C(C)(C)C)cc1 | 39 | -1 | 22 | . | -24 | .
CCc1ccc(/C=c2\s/c(=C\C(=O)C(C)(C)C)[nH]c2=O)cc1 | 50 | 32 | 53* | 102* | -52 | 44*
